The panel holds about 79,000 compounds, 15% with a hit somewhere; the sample as a whole holds those more often. Calls of active or inactive are those of the source. No stated cut-off is given here; in the data, active means growth inhibition above about 70%; inactive means the rest.
What was measured:
[1] = NCI Yeast Anticancer Drug Screen. Data for the rad52 strain (AID 147);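 further: 0% = growth of vehicle-treated control cultures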; details: S. cerevisiae rad52 mutant growth inhibition, active compounds read high
How it was run: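 Growth of repair-deficient yeast cells was compared between compound-treated and vehicle-treated cultures to give percent inhibition.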

[2] = NCI Yeast Anticancer Drug Screen. Data for the wt1 strain (AID 149);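 further: 0% = growth of vehicle-treated wt1 cultures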; details: S. cerevisiae wt1 strain (SPY 50644) growth inhibition, active compounds read high
How it was run: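 Yeast wt1 strain exposed to compounds; growth inhibition measured relative to vehicle-treated controls.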

[3] = NCI Yeast Anticancer Drug Screen. Data for the rad50EPP+ strain (AID 151);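 further: 0% = growth of vehicle-treated control cultures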; details: S. cerevisiae rad50 mutant strain, active compounds read high
How it was run: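 Measured: growth inhibition of rad50EPP+ yeast. Reference: vehicle-treated controls. Screen uses strains with defined genetic alterations in DNA damage repair or cell cycle control.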

[4] = NCI Yeast Anticancer Drug Screen. Data for the mgt1 strain (AID 153); details: S. cerevisiae mgt1 mutant growth inhibition, active compounds read high
How it was run: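 Compounds were applied to mgt1 mutant yeast, and growth was then compared against vehicle-treated control cultures to give percent inhibition.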

[5] = NCI Yeast Anticancer Drug Screen. Data for the rad50 strain (AID 155);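 further: 0% = growth of vehicle-only cultures of the same strain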; details: S. cerevisiae rad50 strain growth inhibition, active compounds read high
How it was run: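 Yeast carrying a defined DNA repair defect were exposed to test compounds, and growth was compared with vehicle-treated controls to give percent inhibition.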

[6] = NCI Yeast Anticancer Drug Screen. Data for the mec2-1 strain (AID 157); details: S. cerevisiae mec2-1 strain, active compounds read high
How it was run: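 Compounds were applied to mec2-1 yeast cells. Their growth was then compared with that of vehicle-treated cultures to give growth inhibition.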

[7] = NCI Yeast Anticancer Drug Screen. Data for the rad14 strain (AID 159);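 further: 0% = growth of vehicle-treated control cultures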; details: S. cerevisiae rad14 strain growth inhibition, active compounds read high
How it was run: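 Yeast cells carrying a defined DNA-repair defect were exposed to compounds, and growth inhibition was calculated relative to vehicle-treated control cultures.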

[8] = NCI Yeast Anticancer Drug Screen. Data for the sgs1 mgt1 strain (AID 161);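 further: 0% = growth of cultures given vehicle only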; details: S. cerevisiae sgs1 mgt1 strain, active compounds read high
How it was run: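 This yeast growth screen uses a strain with defined DNA-repair lesions; compound-treated growth is compared with vehicle-treated growth.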

[9] = NCI Yeast Anticancer Drug Screen. Data for the CLN2oe strain (AID 163);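 further: 0% = growth of vehicle-only control cultures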; details: S. cerevisiae CLN2oe strain, active compounds read high
How it was run: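 Cells of an engineered yeast line with disturbed cell-cycle regulation are treated with compound. Inhibition of growth is then calculated relative to the vehicle-treated reference.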

[10] = NCI Yeast Anticancer Drug Screen. Data for the cln2 rad14 strain (AID 165);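 further: 0% = growth equal to vehicle treated cultures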; details: S. cerevisiae cln2 rad14 strain, active compounds read high
How it was run: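 Strain: cln2 rad14 yeast, altered in cell cycle control and DNA damage repair. Read-out: growth inhibition vs vehicle.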

[11] = NCI Yeast Anticancer Drug Screen. Data for the bub3 strain (AID 167); details: S. cerevisiae bub3 mutant strain, active compounds read high
How it was run: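 Compounds were applied to a genetically altered yeast strain carrying a cell-cycle control defect. Growth inhibition was scored against vehicle-treated controls.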

[12] = NCI Yeast Anticancer Drug Screen. Data for the wt2 strain (AID 169);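 further: 0% = growth of vehicle-treated yeast cultures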; details: S. cerevisiae wt2 strain growth inhibition, active compounds read high
How it was run: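 Growth of compound-treated yeast is measured and expressed as inhibition relative to vehicle-only controls.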

[13] = NCI Yeast Anticancer Drug Screen. Data for the sgs1 strain (AID 173);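 further: 0% = growth of vehicle-only control cultures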; details: S. cerevisiae sgs1 mutant, active compounds read high
How it was run: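 Strain with an altered DNA repair or cell cycle pathway exposed to compound. Growth then measured. Value = inhibition versus vehicle control.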

[14] = NCI Yeast Anticancer Drug Screen. Data for the mlh1 rad18 strain (AID 175); details: S. cerevisiae mlh1 rad18 strain growth inhibition, active compounds read high
How it was run: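 A repair-deficient yeast strain is exposed to test compound, and growth is scored relative to vehicle-treated controls.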

[15] = NCI Yeast Anticancer Drug Screen. Data for the mlh1 strain (AID 171);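 further: 0% = growth of vehicle-treated control cultures of the same strain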; details: S. cerevisiae mlh1 strain growth inhibition, active compounds read high
How it was run: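 Test agents were incubated with yeast bearing a defined DNA damage repair or cell cycle control alteration; values are growth inhibition normalised to vehicle-treated cultures.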

[16] = NCI Yeast Anticancer Drug Screen. Data for the rad18 strain (AID 177); details: S. cerevisiae rad18 mutant growth inhibition, active compounds read high
How it was run: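 DNA-repair-defective yeast; compound treatment; growth inhibition scored against vehicle.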

[17] = at 5.0 µM (retest, dose inferred, filed as 0.5)
[18] = at 50.0 µM (retest, dose inferred, filed as 5.0)

Measured: growth inhibition

COC(=O)C(=O)CC(=O)c1cccc(OC)c1
active: [7]; at 100.0 µM 94% | [12]; at 33.0 µM 71% | [12]; at 100.0 µM 92% | [13]; at 100.0 µM 82%
inactive: [1]; at 1.2 µM -9% | [1]; at 3.7 µM -10% | [1]; at 11.0 µM -5% | [1]; at 33.0 µM 10% | [1]; at 100.0 µM 17% | [2]; at 1.2 µM 1% | [2]; at 3.7 µM 9% | [2]; at 11.0 µM 24% | [2]; at 33.0 µM 28% | [2]; at 100.0 µM 39% | [3]; at 1.2 µM -10% | [3]; at 3.7 µM -23% | [3]; at 11.0 µM -7% | [3]; at 33.0 µM 32% | [3]; at 100.0 µM 26% | [4]; at 1.2 µM -1% | [4]; at 3.7 µM -4% | [4]; at 11.0 µM 2% | [4]; at 33.0 µM 14% | [4]; at 100.0 µM 40% | [5]; at 1.2 µM -13% | [5]; at 3.7 µM -15% | [5]; [17] -150% | [5]; at 11.0 µM -10% | [5]; at 33.0 µM 32% | [5]; [18] 51% | [5]; at 50.0 µM 19.4% | [5]; at 100.0 µM 44% | [6]; at 1.2 µM 0% | [6]; at 3.7 µM 1% | [6]; [17] -44% | [6]; at 11.0 µM 4% | [6]; at 33.0 µM 10% | [6]; [18] -15% | [6]; at 50.0 µM 18.6% | [6]; at 100.0 µM 16% | [7]; at 1.2 µM -8% | [7]; at 3.7 µM 7% | [7]; at 11.0 µM 33% | [7]; at 33.0 µM 67% | [8]; [17] -58% | [8]; [18] 24% | [8]; at 50.0 µM 0.4% | [9]; at 1.2 µM -6% | [9]; at 3.7 µM -3% | [9]; at 11.0 µM -1% | [9]; at 33.0 µM 1% | [9]; at 100.0 µM 10% | [10]; [17] -51% | [10]; [18] -45% | [10]; at 50.0 µM -75.5% | [11]; at 1.2 µM -4% | [11]; at 3.7 µM -4% | [11]; [17] -67% | [11]; at 11.0 µM -5% | [11]; at 33.0 µM 2% | [11]; [18] 12% | [11]; at 50.0 µM -7.55% | [11]; at 100.0 µM 22% | [12]; at 1.2 µM -5% | [12]; at 3.7 µM 9% | [12]; at 11.0 µM 27% | [13]; at 1.2 µM -16% | [13]; at 3.7 µM -6% | [13]; at 11.0 µM 8% | [13]; at 33.0 µM 49% | [14]; [17] -143% | [14]; [18] -19% | [14]; at 50.0 µM 49.6%

O=C1C[C@H]2[C@H](c3ccc(Br)cc3)[C@H]3C(=O)c4ccccc4NC(=O)[C@@H]3[C@@]2(O)c2ccccc2N1
active: [5]; at 50.0 µM 96.8% | [6]; at 50.0 µM 97.8% | [8]; at 50.0 µM 96.4% | [10]; at 50.0 µM 97% | [11]; at 50.0 µM 72%
inactive: [1]; at 1.2 µM 5% | [1]; at 3.7 µM 7% | [1]; at 11.0 µM 8% | [1]; at 33.0 µM 38% | [1]; at 100.0 µM 33% | [2]; at 1.2 µM 6% | [2]; at 3.7 µM 10% | [2]; at 11.0 µM 11% | [2]; at 33.0 µM 14% | [2]; at 100.0 µM 16% | [3]; at 1.2 µM 0% | [3]; at 3.7 µM 2% | [3]; at 11.0 µM 3% | [3]; at 33.0 µM 3% | [3]; at 100.0 µM 3% | [4]; at 1.2 µM 5% | [4]; at 3.7 µM 11% | [4]; at 11.0 µM 12% | [4]; at 33.0 µM 45% | [4]; at 100.0 µM 36% | [5]; at 1.2 µM 3% | [5]; at 3.7 µM 6% | [5]; [17] -12% | [5]; at 11.0 µM 9% | [5]; at 33.0 µM 35% | [5]; [18] 14% | [5]; at 100.0 µM 35% | [6]; at 1.2 µM 9% | [6]; at 3.7 µM 11% | [6]; [17] 14% | [6]; at 11.0 µM 15% | [6]; at 33.0 µM 33% | [6]; [18] 19% | [6]; at 100.0 µM 33% | [7]; at 1.2 µM 6% | [7]; at 3.7 µM 9% | [7]; at 11.0 µM 16% | [7]; at 33.0 µM 32% | [7]; at 100.0 µM 27% | [8]; [17] -3% | [8]; [18] 2% | [9]; at 1.2 µM 9% | [9]; at 3.7 µM 16% | [9]; at 11.0 µM 16% | [9]; at 33.0 µM 38% | [9]; at 100.0 µM 38% | [10]; [17] -7% | [10]; [18] 27% | [11]; at 1.2 µM 3% | [11]; at 3.7 µM 7% | [11]; [17] 7% | [11]; at 11.0 µM 9% | [11]; at 33.0 µM 19% | [11]; [18] 56% | [11]; at 100.0 µM 23% | [12]; at 1.2 µM 6% | [12]; at 3.7 µM 11% | [12]; at 11.0 µM 15% | [12]; at 33.0 µM 28% | [12]; at 100.0 µM 30% | [15]; at 1.2 µM 6% | [15]; at 3.7 µM 12% | [15]; at 11.0 µM 14% | [15]; at 33.0 µM 32% | [15]; at 100.0 µM 29% | [13]; at 1.2 µM 8% | [13]; at 3.7 µM 17% | [13]; at 11.0 µM 26% | [13]; at 33.0 µM 44% | [13]; at 100.0 µM 39% | [16]; at 1.2 µM 6% | [16]; at 3.7 µM 16% | [16]; at 11.0 µM 29% | [16]; at 33.0 µM 52% | [16]; at 100.0 µM 46%

Source: PubChem BioAssay (NCI)
